Assay outcomes from PubChem.
Compounds with a hit are over-represented: about 12% of the library has one in this group of screens.
Sfp inh: qHTS Assay for Inhibitors of Bacillus subtilis Sfp phosphopantetheinyl transferase (PPTase) | Biochemical Sfp PPTase activity, qHTS | Potency, µM, actives largely listed as inhibitors | 310,000 tested, 3.5% active | AID 1490, 2009;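 also: the enzyme is Sfp with the accession as filed and its product quenches rhodamine fluorescence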
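Sfp 15 nM + cpd, 15 min RT; start w/ rhodamine-CoA 5 uM, BHQ-2-YbbR 12.5 uM (final); 50 mM Hepes pH 7.6, 10 mM MgCl2, 0.01% NP-40, 0.01% BSA; read 525/598 nm at 0 and 30 min.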
RORgamma inh: qHTS for inhibitors of ROR gamma transcriptional activity; Nuclear receptor ROR-gamma (Mus musculus), P51450; Drosophila S2 Gal4-RORgamma UAS-luciferase reporter, 20 h; Potency, µM (highest dose often 53.6 µM), actives largely listed as inhibitors; 310,000 tested, 5.4% active; AID 2551, 2010; also: nearly all actives have a fitted effect of over 60% in size
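A Gal4/UAS one-hybrid system in insect cells: metallothionein-promoter Gal4–ROR gamma fusion plus Photinus luciferase reporter. Copper sulfate 700 uM final, 20 hr ambient incubation, luminescent detection after 10 min with reagent.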
VP16 counter: VP16 counterscreen qHTS for inhibitors of ROR gamma transcriptional activity. Potency, µM (doses to about 53.6 µM), most hits filed as inhibitors. Drosophila S2 Gal4-VP16 UAS-luciferase, luminescence, 20 h. AID 2546, 2010. 310,000 tested, 3.5% active;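 also: Gal4-VP16 expression switched on by copper sulfate through the metallothionein promoter; nearly all actives have a fitted effect of over 50% in size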
PLK1 PBD inh: qHTS for Inhibitors of PLK1-PDB (polo-like kinase 1 - polo-box domain): Primary Screen; Serine/threonine-protein kinase PLK1 (Homo sapiens), P53350; Plk1 PBD binding of FITC phosphopeptide, fluorescence polarization; Potency, µM, actives largely listed as inhibitors; 360,000 tested, 2.8% active; AID 720504, 2013; also: series mostly up to about 57 µM; nearly all actives have a fitted effect of over 65% in size
Target sequence (P53350 whole entry, looked up, the tested form may be a part): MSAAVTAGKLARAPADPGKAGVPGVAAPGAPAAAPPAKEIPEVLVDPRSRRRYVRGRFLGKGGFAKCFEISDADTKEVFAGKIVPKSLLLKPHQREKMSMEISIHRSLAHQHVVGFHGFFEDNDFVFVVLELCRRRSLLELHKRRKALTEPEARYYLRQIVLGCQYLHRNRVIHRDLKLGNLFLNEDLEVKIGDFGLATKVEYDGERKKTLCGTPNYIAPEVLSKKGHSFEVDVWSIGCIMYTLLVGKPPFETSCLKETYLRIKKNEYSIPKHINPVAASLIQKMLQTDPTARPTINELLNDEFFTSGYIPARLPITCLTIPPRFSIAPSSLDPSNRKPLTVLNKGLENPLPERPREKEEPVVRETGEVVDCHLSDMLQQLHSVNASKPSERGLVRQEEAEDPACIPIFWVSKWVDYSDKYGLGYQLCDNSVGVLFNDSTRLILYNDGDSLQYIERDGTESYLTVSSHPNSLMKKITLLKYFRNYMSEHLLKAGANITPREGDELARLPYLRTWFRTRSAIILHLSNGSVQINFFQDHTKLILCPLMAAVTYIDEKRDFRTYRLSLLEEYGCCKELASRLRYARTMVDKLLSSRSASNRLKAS
ALDH1A1 block: qHTS Assay for Inhibitors of Aldehyde Dehydrogenase 1 (ALDH1A1); Potency, µM (highest dose often 75.3 µM), most hits filed as inhibitors; Purified ALDH1A1, NADH fluorescence, propionaldehyde substrate; 220,000 tested, 7.3% active; Aldehyde dehydrogenase 1A1 (Homo sapiens), P00352; active = well fitted inhibition curve with a large enough effect, not every such curve was filed as active; inconclusive = small, poorly fitted or top-dose-only effect, or another doubt; inactive = no such curve, though single readings can be large or run the other way
Each line names hits and unclear results; the compound was inactive in the other large screens; ! = not confirmed by another sample. Unless noted, calls follow the shape of the dose curve; as a rule, active = well fitted curve in the direction sought with a large enough effect; inconclusive = small, poorly fitted or top-dose-only effect, or another doubt; inactive = no such curve, though single readings can be large; an effect the other way counts as inactive or inconclusive.

CCC(=O)NC(=S)Nc1cccc(NC(=O)c2ccccc2)c1	RORgamma inh 5µM, VP16 counter inconclusive
C[C@H](N)CCCC(C)(C)O	none (no result: PLK1 PBD inh)
COC(=O)c1ccc2c(=O)[nH]c(CSc3nc(C)cs3)nc2c1	VP16 counter inconclusive, ALDH1A1 block 24µM
CCC/C=C(\CCC)C(NS(=O)(=O)CC12CCC(CC1=O)C2(C)C)c1ccc(C(=O)OC)cc1 (stereo not drawn)	Sfp inh inconclusive, ALDH1A1 block 10µM (no result: PLK1 PBD inh)
CC(C)C[C@H]1CNC(=S)N1CC1CCCN1C[C@H](CC(C)C)N1C[C@H](CC(C)C)N(CCc2ccccc2)C1=S (stereo partly drawn)	none (no result: Sfp inh, RORgamma inh, VP16 counter, ALDH1A1 block)
COc1cc(-c2nc3ccccc3s2)ccc1O	ALDH1A1 block inconclusive
Clc1nc(Cl)nc(-c2cn(-c3ccccc3)c3ccccc23)n1	Sfp inh 56µM (no result: ALDH1A1 block)
Nc1c(Cl)ncnc1NCCc1ccc(O)cc1	VP16 counter 7.9µM (no result: ALDH1A1 block)
Cc1ccc(CCNC(=O)C23CN(Cc4ccccc4)CC2C(c2ccc([N+](=O)[O-])cc2)=NO3)cc1 (stereo not drawn)	Sfp inh 10µM, ALDH1A1 block 14µM
CC(=O)N1c2ccc(S(=O)(=O)N3CCC(C(=O)NCCc4ccc(Cl)cc4)CC3)cc2CC1C (stereo not drawn)	RORgamma inh inconclusive, VP16 counter inconclusive (no result: ALDH1A1 block)
O=C(Nc1ccncc1)c1cc([N+](=O)[O-])ccc1Cl	RORgamma inh 8.9µM, VP16 counter inconclusive (no result: PLK1 PBD inh)
CCOc1ccc(NC2c3ccccc3C(=O)N2Cc2ccco2)cc1 (stereo not drawn)	ALDH1A1 block 5.6µM
CCCCNC(=S)N/N=C/C1=CCC2CC1C2(C)C (stereo not drawn)	RORgamma inh 1.1µM, VP16 counter 0.89µM
COc1ccccc1NC(=O)CCC(=O)OCc1ccc(Cl)cc1	none
CCOC(=O)C1CCN(C(=O)Cn2ncc3c([nH]c4ccccc43)c2=O)CC1	none (no result: ALDH1A1 block)
CCOc1cc(/C=C2\SC(=S)N(C(C(=O)O)c3ccccc3)C2=O)ccc1O (stereo not drawn)	Sfp inh 40µM, VP16 counter inconclusive, ALDH1A1 block 32µM
Cc1ccc([C@@H]2[C@@H]3C(=O)N(c4ccccc4)C(=O)[C@@H]3[C@]3(C)C(=O)N(Cc4ccccc4)CC(=O)N23)o1	none (no result: ALDH1A1 block)
NCCCC[C@H]1NC(=O)[C@H](CCC(=O)O)NC(=O)c2cc([N+](=O)[O-])cc(I)c2OCC[C@@H](C(N)=O)NC1=O	PLK1 PBD inh 7.52µM, ALDH1A1 block inconclusive
CC(NC(=O)CCC(=O)NCc1ccc(F)cc1)c1ccccc1 (stereo not drawn)	none (no result: ALDH1A1 block)
O=C(Nc1nc(-c2ccccn2)cs1)c1ccc(S(=O)(=O)N2CCCCC2)cc1	RORgamma inh 1.6µM, VP16 counter 6.3µM (no result: PLK1 PBD inh, ALDH1A1 block)
COc1ccc(C(=O)/C=C/c2ccc(O)cc2)cc1	RORgamma inh 0.32µM, VP16 counter 2µM, ALDH1A1 block inconclusive
CN(C)Cc1csc(Nc2ccc(C(=O)c3ccccc3)cc2)n1	none (no result: Sfp inh, RORgamma inh, VP16 counter, ALDH1A1 block)
Cc1cc(-n2nc3ccccc3n2)c(O)c([N+](=O)[O-])c1	RORgamma inh inconclusive, VP16 counter inconclusive (no result: ALDH1A1 block)
Cc1cc(C(=O)CSc2nnnn2C)c(C)n1CCc1ccc(F)cc1	none
O=C(O)CCCC(=O)Nc1ccn(-c2ccccc2)n1	PLK1 PBD inh 11µM
CO[C@H]1COC(=O)C/C=C\[C@H](C)[C@@H](NS(=O)(=O)c2ccc(C)cc2)COC(=O)CCC[C@@H]1C	ALDH1A1 block inconclusive (no result: PLK1 PBD inh)
COc1cc(/C=C2\SC(=O)N(c3ccc(Cl)cc3)C2=O)cc([N+](=O)[O-])c1O	PLK1 PBD inh inconclusive
O=C1C2C3C=CC(C4CC34)C2C(=O)N1/N=C/c1ccc(-c2ccc([N+](=O)[O-])cc2)o1 (stereo not drawn)	none
CCO/C(C)=C1/SC(=S)NC1=O	Sfp inh 32µM (no result: ALDH1A1 block)
CCCc1c(-c2cccc(Br)c2)ncn1Cc1ccccc1OC	none (no result: Sfp inh, RORgamma inh, VP16 counter, ALDH1A1 block)
CSc1ccc(/C=N/NC(=O)c2sccc2C)cc1	RORgamma inh 8.9µM, VP16 counter inconclusive, ALDH1A1 block inconclusive
Cc1ccccc1-n1c(=O)c2c(n3cnnc13)-c1ccccc1CC21CCCCC1	none
COCOc1ccc(Br)cc1C(=O)/C=C\c1ccc2c(c1)OCO2	none (no result: PLK1 PBD inh)
O=C(/C=C/c1ccccc1)NCc1ccco1	ALDH1A1 block 6µM
O=C(CCN1C(=O)COc2ccccc21)NCCN1CCc2ccccc2C1	none
CC(C)C1C(=O)N(Cc2cn(Cc3ccco3)nn2)CCS(=O)(=O)N1Cc1ccc(-c2ccc(F)cc2)cc1 (stereo not drawn)	none (no result: Sfp inh, RORgamma inh, VP16 counter, ALDH1A1 block)
COc1cc(C(CCN2CCCC2)c2c(OC)cc(OC)c3c2OC(=O)CC3c2ccc(N(C)C)cc2)cc(OC)c1OC (stereo not drawn)	none (no result: PLK1 PBD inh, ALDH1A1 block)
CC1(C)Cc2c(C#N)c(N3CCN(C(=O)c4ccccc4Cl)CC3)nc(-c3ccco3)c2CS1	RORgamma inh inconclusive, PLK1 PBD inh inconclusive, ALDH1A1 block inconclusive
CC1(C)Cc2c(sc3c2c(N)nc(=S)n3Cc2ccccc2)CO1	ALDH1A1 block inconclusive (no result: PLK1 PBD inh)
O=C(Nc1cnn(Cc2ccc(Cl)cc2Cl)c1)c1cc(-c2cccs2)on1	ALDH1A1 block inconclusive
O=C(Cc1c(Cl)cccc1Cl)OCc1ccccn1	VP16 counter inconclusive (no result: ALDH1A1 block)
CC1=C(C(=O)O)N2C(=O)C(NC(=O)C(N)c3ccc(O)cc3)C2SC1 (stereo not drawn)	none (no result: PLK1 PBD inh)
Cc1cccc(-c2cc3nc(C)cc(NCCCn4ccnc4)n3n2)c1	PLK1 PBD inh 24µM
CC1S/C(=N/N=C/c2ccco2)NC1=O (stereo not drawn)	RORgamma inh 11.2µM, VP16 counter inconclusive
OCCCc1cn(-c2ccccc2)c2ccccc12	none
Cc1ccc2c(c1)[nH]c1c(N3CCN(Cc4ccccc4)CC3)ncnc12	RORgamma inh inconclusive, VP16 counter 3.16µM, ALDH1A1 block inconclusive
O=C(CCN1CCN(c2ccccc2)CC1)N/N=C/c1ccc(O)c(O)c1O	Sfp inh 8.91µM, PLK1 PBD inh 10.6µM, ALDH1A1 block 3.98µM
C[C@@H]1[C@H]2CC[C@@H]3[C@@H]4CC=C5C[C@@H](N(C)C)CC[C@]5(C)[C@@H]4CC[C@@]32CN1C	none (no result: PLK1 PBD inh)
CCOC(=O)N1CCN(C(=O)CCCn2c(=S)[nH]c3ccsc3c2=O)CC1	Sfp inh 56µM
C=CCN1C(=O)[C@]2(c3ccccc31)C1CCCC=C1C(C#N)=C(N)C2(C#N)C#N (stereo partly drawn)	ALDH1A1 block 4µM
CCCCNC(=S)Nc1cccc2cnccc12	PLK1 PBD inh inconclusive, ALDH1A1 block inconclusive
NC(N)=NC(=O)Cc1c(Cl)cccc1Cl	Sfp inh 89.1µM!, RORgamma inh inconclusive, VP16 counter inconclusive
CCC(=O)N1CCc2cc(S(=O)(=O)NCCC(=O)Nc3cc(C)cc(C)c3)ccc21	PLK1 PBD inh 27µM
CCCn1c(SCC(=O)NC2CC2)nnc1-c1cccs1	none (no result: ALDH1A1 block)
